This is part of a sample that, as a whole, favours compounds with a hit. Of some 83,000 tested, about 20% had one in any assay.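 Cells were grown in 96-well plates and exposed to the test compound at a single concentration for 48 hours; results are reported as percent growth, with values below 10 considered active.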 Activity calls are given as the source filed them.
Test system: T-47D breast
Test: NCI-60 one-dose screen, 48 h (100 = growth as untreated, 0 = no growth, -100 = all killed)
Details: 10 µM unless noted
Protocol: Growth inhibition of the T-47D human tumor cell line is measured as a screen for anti-cancer activity. Cells are grown in 96 well plates and exposed to the test compound for 48 hours. Compounds are tested at a single concentration, which is 10^-5 M for most compounds. The reported endpoint is percent growth (GI% or GIPRCNT), where numbers from 0 - 100% represent growth inhibition, and numbers from -100% - 0 represent cell death. For example, a value of 40 represents 60% growth inhibition. A value of 0 means no net growth occurred over the course of the experiment. A value of -40 indicates 40% of cells at the beginning of the experiment died by the end of the experiment. A value of -100 means all cells are dead at the end of the experiment.
NCI-60 Human Tumor Cell Lines Screen was performed using the standard one-dose NCI protocol, which is described in more detail at https://dtp.cancer.gov/discovery_development/nci-60/default.htm.
Compounds with GIPRCNT values below 10 were considered active. Activity score was based on GIPRCNT using the following formula: […]
Score is 0 for GIPRCNT values of 100 or above, 50 for GIPRCNT values of 0, and 100 for GIPRCNT values of -100.

| SMILES | growth |
| --- | --- |
| NCCOc1ncccc1/C=C1\c2ccccc2-c2ccc(F)cc21 | 21.2% (inactive) |
| COc1ccc(-c2nocc2-c2cccs2)cc1 | 75.7% (inactive) |
| COc1ccc(/C=C/C(=O)c2ccc(Nc3nc(NCCO)nc(Nc4ccc(Cl)cc4)n3)cc2)cc1 | 38% (inactive) |
| CN(C)/C=C1\SC(=Nc2ccc(Cl)cc2)NC1=O | 105% (inactive) |
| COc1ccc(OC)c(/C=C/C(=O)c2c(C)nc3ccccc3c2/C=C/c2ccccc2)c1 | 30.6% (inactive) |
| Nc1ccc(C2c3ccccc3Oc3ccccc32)cc1 | 84.1% (inactive) |
| O=c1c2cc(F)ccc2sc2c(NCCCNCCO)nc3ccc(Cl)cc3c12 | 57.5% (inactive) |
| Nc1nc(-c2cnccn2)nn1-c1nc2ccccc2s1 | 96.9% (inactive) |
| COc1ccc(-n2c(C(O)c3ccccc3)nn(CN3CCOCC3)c2=S)cc1 (stereo not given) | 90.4% (inactive) |
| O=C(CCc1nnc2sc(COc3ccccc3)nn12)c1nc2ncccc2[nH]1 | 92.7% (inactive) |
| O=C(CSc1ncccc1C(=O)O)Nc1ccc(Oc2ccccc2)cc1 | 103% (inactive) |
| O=C(Nc1ccc(N2CCNCC2)cc1)c1[nH]ncc1Nc1cc(C2CC2)ncn1 | 57.1% (inactive) |
| O=C(Nc1ccc(-c2nc3ccc(NC(=O)c4ccc(Cl)cc4)cc3[nH]2)cc1)c1ccc(Cl)cc1 | -1.92% (active) |
| CNCCNc1nc2ccccc2c2c(=O)c3cc(OC)ccc3sc12 | -33.6% (active) |
| Cn1c(/C=C(\C#N)c2cccc(C(F)(F)F)c2)nc2c(N3CCOCC3)nc(Cl)nc21 | -36.6% (active) |
| CCOC(=O)c1sc(-c2ccc(OS(=O)(=O)c3ccc(Br)s3)c(C=O)c2)nc1C | 30.8% (inactive) |
| NCCCNc1nc2ccccc2c2c(=O)c3cc(F)ccc3sc12 | -39% (active) |
| Cc1nn(-c2nc3ccccc3[nH]2)c2c1C(c1ccc(OCC(N)=O)cc1)CC(=O)N2 (stereo not given) | 90.8% (inactive) |
| O=C1c2cc(I)ccc2Oc2cc([N+](=O)[O-])ccc2N1c1ccc(Cl)cc1F | 82.5% (inactive) |
| O=C1N=c2ccccc2=C1c1sc(=Nc2ccccc2)n(Nc2ccccc2)c1O | 97.6% (inactive) |

| SMILES | growth |
| --- | --- |
| COc1ccc(C2C3=C(COC3=O)N(CCO)c3cc4c(cc32)CCC4)cc1OC (stereo not given) | 22.6% (inactive) |
| CC/C=C\C[C@H](O)C/C=C1/C(=O)C=C[C@@H]1C/C=C\CCCC(=O)OCCS(=O)(=O)c1ccccc1 | 18.3% (inactive) |
| N#C/C(=C\c1c(-c2ccccc2)[nH]c2ccccc12)S(=O)(=O)c1ccccc1 | 38.9% (inactive) |
| COC(=O)[C@@H]1CCCN1C(=O)[C@H]1CCCN1C(=O)[C@@H](Cc1c[nH]c2ccccc12)NC(=S)Nc1cc(C(F)(F)F)cc(C(F)(F)F)c1 | 37.3% (inactive) |
| O=C(COc1cc(O)c2c(=O)cc(-c3ccccc3)oc2c1)Nc1ccccc1 | 94.3% (inactive) |
| CC(=O)n1cc(-c2c[nH]c3ccccc23)c(-c2ccc(Cl)cc2)n1 | 72.7% (inactive) |
| O=C(c1ccccc1)N(C(=S)NCCc1ccc(Cl)cc1)c1ccc(Cl)cc1 | 45.5% (inactive) |
| CSc1nc2c(c(=O)[nH]1)N=C1c3ccccc3C(=O)C1C(c1ccccc1)N2 (stereo not given) | 43.9% (inactive) |
| O=c1oc2ccc(F)cc2c(=O)n1-c1ccc(Br)cc1F | -12.3% (active) |
| C1=CC2(C=C1)OC21CCC2(C=CC3(C2)OC3C2CCCCC2)CC1 (stereo not given) | 104% (inactive) |
| O=c1oc2ccc(Cl)cc2c(=O)n1-c1cc(C(F)(F)F)cc(C(F)(F)F)c1 | -9.71% (active) |
| CCOC(=O)C1(C(=O)OCC)N=C(c2ccccc2)C=C1c1ccccc1 | 62.2% (inactive) |
| O=c1c2cc(F)ccc2sc2c(Nc3ccncc3)nc3ccccc3c12 | -3.72% (active) |
| O=C1C(Cl)=C(NCc2ccco2)C(=O)c2ccccc21 | 69.1% (inactive) |
| O=C(NC(=S)Nc1cccc(NC(=S)NC(=O)c2ccccc2)c1)c1ccccc1 | 54.6% (inactive) |
| CC(=O)Nc1nc2c(s1)CCc1c-2cn(S(=O)(=O)c2ccccc2)c1-c1ccccc1 | 49.3% (inactive) |
| Cc1nc2ccccc2c(/C=C/c2ccccc2)c1C(=O)/C=C/c1ccc(Cl)cc1 | 13.4% (inactive) |
| CC[C@H](C)[C@@H](C(=O)OC)n1cc(CNC(=O)[C@@H](Cc2ccccc2)NC(=O)OCc2ccccc2)nn1 | 107% (inactive) |
| O=C(CCc1nnc2sc(Cc3ccccc3Cl)nn12)c1nc2ncccc2[nH]1 | 90.6% (inactive) |
| COc1ccc2[nH]c(O)c(N=NC(=O)c3oc4ccccc4c3C)c2c1 | -39.2% (active) |

From PubChem BioAssay (NCI)
